Outcome and AC50 data for seven compounds are collected here from PubChem BioAssay (EPA / NIEHS).

Assay [1] is described as follows: ATG_GRE_CIS: Attagene CIS-FACTORIAL HepG2 Assay for human Glucocorticoid Response Elements (GRE) (AID 2282947). As to conditions: HepG2 GRE cis-reporter, Attagene multiplex mRNA; actives raise or lower the signal. The method, boiled down: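 Reporter transcripts read by RT-PCR with capillary electrophoresis fluorescence after a 24 h chemical exposure of HepG2 cells transiently transfected with multiple cis-element reporter units. Gain or loss fitted against DMSO.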

Assay [2] in a line: ATG_ISRE_CIS: Attagene CIS-FACTORIAL HepG2 Assay for human Interferon Regulatory Factor 1 (IRF1) binding to an Interferon-Stimulated Response Element (ISRE) (AID 2282948). As to conditions: HepG2 ISRE cis-reporter (Attagene), mRNA transcription readout; actives raise or lower the signal. Summed up: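 Uses HepG2 liver cells transfected with cis-regulated reporters and measures mRNA 24 h post-dosing through RT-PCR, primer-extension labelling and capillary electrophoresis, with DMSO as negative control.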

The nature of assay [3]: ATG_M_32_CIS: Attagene CIS-FACTORIAL HepG2 Assay for M32 Transcription Factor (Internal Marker) (AID 2282949).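 Note: background control marker of the multiplexed CIS panel rather than a real target.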 As to conditions: HepG2 Attagene cis-factorial M32 reporter, mRNA; actives raise or lower the signal. The method, boiled down: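 HepG2 human liver cells transiently transfected with cis-promoter-driven multiple reporter transcription units, dosed 24 h. Reporter mRNA quantified by RT-PCR, FAM-labelled primer extension, HpaI digest and capillary electrophoresis; bidirectional fit versus DMSO baseline.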

Assay [4] is described as follows: ATG_M_06_CIS: Attagene CIS-FACTORIAL HepG2 Assay for M06 Transcription Factor (Internal Marker) (AID 2282950). As to conditions: HepG2 Attagene CIS-FACTORIAL M06 internal marker reporter; actives raise or lower the signal. The method, boiled down: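 Measured 24 h post-dosing in transiently transfected HepG2 cells, this internal-marker endpoint reports reporter mRNA via RT-PCR with fluorescent primer extension and capillary electrophoresis. DMSO served as negative control and baseline for bidirectional fitting.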

Assay [5] concerns the target Hypoxia-inducible factor 1-alpha (Homo sapiens) (UniProt Q16665). Briefly: ATG_HIF1a_CIS: Attagene CIS-FACTORIAL HepG2 Assay for human Hypoxia Inducible Factor 1 (HIF1A) (AID 2282951). As to conditions: HepG2 Attagene cis-factorial HIF1a reporter transcription; actives raise or lower the signal. Summed up: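 HepG2 cells transiently transfected with multiplexed cis-promoter reporter units; reporter mRNA read 24 h after dosing by RT-PCR, 6-FAM primer-extension labelling, HpaI digestion and capillary electrophoresis. Bidirectional fit versus DMSO baseline.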

Assay [6] has as its target Hepatocyte nuclear factor 6 (Homo sapiens) (UniProt Q9UBC0). Briefly: ATG_HNF6_CIS: Attagene CIS-FACTORIAL HepG2 Assay for human Hepatocyte Nuclear Factor 6 (HNF6) (AID 2282952). As to conditions: HepG2 Attagene cis-factorial HNF6 reporter transcription; actives raise or lower the signal. The method, boiled down: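 First, HepG2 cells were transfected with the multiplexed cis reporter library and dosed with chemical for 24 h. Next, RNA was reverse-transcribed, PCR-amplified and fluorescently labelled. Finally, HpaI-digested fragments were read by capillary electrophoresis.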

Assay [7] addresses Heat shock factor protein 1 (Homo sapiens) (UniProt Q00613). Briefly: ATG_HSE_CIS: Attagene CIS-FACTORIAL HepG2 Assay for human Heat Shock Transcription Factor 1 (HSE) (AID 2282953). As to conditions: HepG2 HSE cis-reporter, Attagene RNA transcription; actives raise or lower the signal. The method, boiled down: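 Reporter mRNA induction in HepG2 is measured 24 h after dosing, using transiently transfected multiplexed cis-regulated reporter units. Signal comes from capillary electrophoresis of labelled RT-PCR products, with DMSO as negative control.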

A short description of assay [8]: ATG_MRE_CIS: Attagene CIS-FACTORIAL HepG2 Assay for human Metal Responsive Element (MRE) (AID 2282954). As to conditions: HepG2 MRE cis-reporter transcription, Attagene multiplex; actives raise or lower the signal. Summed up: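 Endogenous MRE-dependent transcription read as reporter mRNA in transiently transfected human HepG2 cells at 24 h. RNA reverse-transcribed, PCR-amplified, labelled and resolved by capillary electrophoresis; gain or loss relative to DMSO.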

The nature of assay [9]: ATG_PBREM_CIS: Attagene CIS-FACTORIAL HepG2 Assay for human Phenobarbital-responsive Enhancer Module (PBREM) (AID 2282955). As to conditions: HepG2 PBREM cis-reporter, Attagene multiplexed transcription; actives raise or lower the signal. Summed up: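 HepG2 cells transiently transfected with multiple cis-regulated reporter transcription units; endogenous factor activity at the PBREM element measured as reporter mRNA 24 h after dosing, via RT-PCR and capillary electrophoresis of fluorescent fragments; bidirectional fitting versus DMSO.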

In assay [10] the target is Paired box protein Pax-6 (Homo sapiens) (UniProt P26367). The experiment in a line: ATG_Pax6_CIS: Attagene CIS-FACTORIAL HepG2 Assay for human Paired Box 6 (PAX6) (AID 2282956). As to conditions: HepG2 CIS-FACTORIAL PAX6 reporter transcription, RNA readout; actives raise or lower the signal. The method, boiled down:
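DMSO-referenced bidirectional fits of reporter mRNA fluorescence; HepG2 with transient cis-promoter MRTUs, 24 h post-dose, RT-PCR plus capillary electrophoresis detection.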

Assay [11] is described as follows: ATG_PXRE_CIS: Attagene CIS-FACTORIAL HepG2 Assay for human Pregnane X Receptor Element (PXRE) (AID 2282957). As to conditions: HepG2 Attagene CIS-FACTORIAL PXRE reporter, mRNA; actives raise or lower the signal. Summed up: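 After a 24 h chemical incubation, total RNA from transfected HepG2 cells was reverse-transcribed and reporter cDNA amplified, FAM-labeled, HpaI-digested and sized by capillary electrophoresis. DMSO served as baseline for bidirectional curve fitting.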

Assay [12] in a line: ATG_PPRE_CIS: Attagene CIS-FACTORIAL HepG2 Assay for human Peroxisome Proliferator-activated Response Element (PPRE) (AID 2282958). As to conditions: HepG2 PPRE cis-element reporter, Attagene transcription factor profiling; actives raise or lower the signal. The method, boiled down: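 HepG2 cells transiently transfected with multiplexed cis-element reporter units measure endogenous transcription factor activity. After 24 h compound exposure, reporter mRNA is quantified by RT-PCR, 6-FAM labeling, HpaI digestion and capillary electrophoresis; bidirectional fits are made against DMSO baseline.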

Assay [13] is described as follows: ATG_RORE_CIS: Attagene CIS-FACTORIAL HepG2 Assay for human RAR-related Orphan Receptor Element (RORE) (AID 2282959). As to conditions: HepG2 Attagene cis-factorial RORE reporter, mRNA; actives raise or lower the signal. The method, boiled down: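 HepG2 cells transiently transfected with multiple cis-element reporter transcription units, exposed to chemical for 24 h. Reporter mRNA quantified by RT-PCR, 6-FAM primer-extension labeling, HpaI digestion and capillary electrophoresis; bidirectional fit versus DMSO baseline.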

A short description of assay [14]: ATG_Sox_CIS: Attagene CIS-FACTORIAL HepG2 Assay for human SRY-box transcription factor (SOX) (AID 2282960). As to conditions: HepG2 Attagene cis-factorial SOX reporter, mRNA; actives raise or lower the signal. Summed up: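 HepG2 cells transiently transfected with cis-element-driven multiple reporter transcription units, dosed 24 h; reporter mRNA measured by RT-PCR, FAM labelling, HpaI digestion and capillary electrophoresis. Bidirectional fit versus DMSO baseline.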

Assay [15] deals with Transcription factor Sp1 (Homo sapiens) (UniProt P08047). Briefly: ATG_Sp1_CIS: Attagene CIS-FACTORIAL HepG2 Assay for human Specificity Protein 1 (Sp1) (AID 2282961). As to conditions: HepG2 Sp1 cis-reporter transcription, actives raise or lower the signal. Summed up:
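HepG2 cells transiently transfected with multiple reporter transcription units driven by cis-regulatory elements; Sp1-responsive reporter mRNA measured 24 h after dosing by RT-PCR and capillary electrophoresis fluorescence, fitted bidirectionally against DMSO baseline.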

The target in assay [16] is Signal transducer and activator of transcription 3 (Homo sapiens) (UniProt P40763). Briefly: ATG_STAT3_CIS: Attagene CIS-FACTORIAL HepG2 Assay for human Signal Transducer and Activator of Transcription 3 (STAT3) (AID 2282963). As to conditions: HepG2, Attagene cis-factorial STAT3 reporter transcription; actives raise or lower the signal. Summed up: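 Readout is reporter transcript quantified by RT-PCR and capillary electrophoresis, with 6-FAM primer extension and HpaI digestion. Total RNA is taken 24 h after dosing transiently transfected HepG2 carrying cis-regulated reporter units. Bidirectional fit against DMSO.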

The nature of assay [17]: ATG_TA_CIS: Attagene CIS-FACTORIAL HepG2 Assay for human TA Basal Promoter (AID 2282964). As to conditions: HepG2 Attagene CIS-factorial TA basal promoter reporter; actives raise or lower the signal. Summed up:
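Cis-factorial format in HepG2: reporters report endogenous factors, not chimeric Gal4 fusions. After 24 h treatment, reporter transcripts were measured by RT-PCR-capillary electrophoresis fluorescence, analysed bidirectionally versus DMSO.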

A short description of assay [18]: ATG_TCF_b_cat_CIS: Attagene CIS-FACTORIAL HepG2 Assay for human T-Cell-Factor with beta-catenin (TCF/b-cat) (AID 2282965). As to conditions: HepG2 TCF/beta-catenin cis-reporter transcription, actives raise or lower the signal. Summed up: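 Measured: reporter mRNA in HepG2 transiently transfected with cis-promoter reporter units, 24 h after chemical addition. Fitting was bidirectional, DMSO as negative control.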

Assay [19] can be described thus: ATG_SREBP_CIS: Attagene CIS-FACTORIAL HepG2 Assay for human Sterol Regulatory Element Binding (SREBP) (AID 2282962). As to conditions: HepG2 Attagene cis-factorial SREBP reporter, mRNA; actives raise or lower the signal. The method, boiled down:
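In this cis-format assay, HepG2 liver cells express reporters controlled by promoter elements responsive to native transcription factors. Exposure lasts 24 h; reporter mRNA fluorescence from capillary electrophoresis gives the signal, fitted bidirectionally against DMSO.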

Active and inactive are the calls of the source. Rule for the calls: active = hit-call score of the fitted dose curve at least 0.9, where 1 is the maximum; inactive = score below 0.9.

Paired box protein Pax-6 (Homo sapiens), sequence (P26367 whole entry, looked up): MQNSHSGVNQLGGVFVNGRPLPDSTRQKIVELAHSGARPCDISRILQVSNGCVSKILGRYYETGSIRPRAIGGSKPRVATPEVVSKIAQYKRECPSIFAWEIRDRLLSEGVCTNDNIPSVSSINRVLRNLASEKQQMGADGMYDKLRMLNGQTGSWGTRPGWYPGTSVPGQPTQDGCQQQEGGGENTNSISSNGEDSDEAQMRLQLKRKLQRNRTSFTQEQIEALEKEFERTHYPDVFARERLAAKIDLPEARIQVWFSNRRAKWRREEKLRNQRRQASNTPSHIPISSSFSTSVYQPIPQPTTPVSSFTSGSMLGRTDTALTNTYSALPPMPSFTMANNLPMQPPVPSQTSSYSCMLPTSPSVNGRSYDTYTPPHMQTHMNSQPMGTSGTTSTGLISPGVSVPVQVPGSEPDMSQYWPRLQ
Hypoxia-inducible factor 1-alpha (Homo sapiens), sequence (Q16665 whole entry, looked up): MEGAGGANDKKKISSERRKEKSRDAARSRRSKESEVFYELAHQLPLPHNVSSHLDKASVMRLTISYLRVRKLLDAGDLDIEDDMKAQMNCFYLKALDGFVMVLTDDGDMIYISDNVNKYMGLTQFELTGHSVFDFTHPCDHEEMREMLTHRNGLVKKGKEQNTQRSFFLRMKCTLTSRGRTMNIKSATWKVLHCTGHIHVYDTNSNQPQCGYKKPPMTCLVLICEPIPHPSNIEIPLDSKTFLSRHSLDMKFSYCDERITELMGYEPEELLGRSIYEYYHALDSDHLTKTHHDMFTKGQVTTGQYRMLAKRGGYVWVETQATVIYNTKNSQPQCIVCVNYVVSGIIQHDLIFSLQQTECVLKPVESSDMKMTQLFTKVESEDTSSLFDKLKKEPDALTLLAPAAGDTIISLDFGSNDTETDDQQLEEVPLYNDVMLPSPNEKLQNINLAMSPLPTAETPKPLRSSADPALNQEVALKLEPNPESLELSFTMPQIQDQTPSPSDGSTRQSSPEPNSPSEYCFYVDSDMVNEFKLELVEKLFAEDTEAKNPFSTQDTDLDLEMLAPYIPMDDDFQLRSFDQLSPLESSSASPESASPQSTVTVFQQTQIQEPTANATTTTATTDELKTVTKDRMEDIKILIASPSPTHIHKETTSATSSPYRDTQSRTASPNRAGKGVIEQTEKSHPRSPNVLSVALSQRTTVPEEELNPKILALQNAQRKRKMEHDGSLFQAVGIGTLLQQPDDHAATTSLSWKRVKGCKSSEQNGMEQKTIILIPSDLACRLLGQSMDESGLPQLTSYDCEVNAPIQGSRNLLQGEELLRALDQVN
Heat shock factor protein 1 (Homo sapiens), sequence (Q00613 whole entry, looked up): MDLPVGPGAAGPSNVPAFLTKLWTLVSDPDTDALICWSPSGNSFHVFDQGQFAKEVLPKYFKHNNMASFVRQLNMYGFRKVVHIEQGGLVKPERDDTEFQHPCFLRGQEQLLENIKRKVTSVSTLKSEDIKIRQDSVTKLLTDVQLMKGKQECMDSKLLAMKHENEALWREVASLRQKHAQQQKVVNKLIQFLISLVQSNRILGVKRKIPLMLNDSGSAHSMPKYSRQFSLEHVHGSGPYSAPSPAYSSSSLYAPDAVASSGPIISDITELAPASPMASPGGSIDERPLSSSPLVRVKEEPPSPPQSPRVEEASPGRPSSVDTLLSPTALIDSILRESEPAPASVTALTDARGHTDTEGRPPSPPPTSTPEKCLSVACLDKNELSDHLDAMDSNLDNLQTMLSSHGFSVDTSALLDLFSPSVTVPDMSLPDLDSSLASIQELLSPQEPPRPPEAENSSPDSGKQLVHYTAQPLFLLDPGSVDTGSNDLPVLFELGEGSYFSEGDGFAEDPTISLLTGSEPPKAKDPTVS
Transcription factor Sp1 (Homo sapiens), sequence (P08047 whole entry, looked up): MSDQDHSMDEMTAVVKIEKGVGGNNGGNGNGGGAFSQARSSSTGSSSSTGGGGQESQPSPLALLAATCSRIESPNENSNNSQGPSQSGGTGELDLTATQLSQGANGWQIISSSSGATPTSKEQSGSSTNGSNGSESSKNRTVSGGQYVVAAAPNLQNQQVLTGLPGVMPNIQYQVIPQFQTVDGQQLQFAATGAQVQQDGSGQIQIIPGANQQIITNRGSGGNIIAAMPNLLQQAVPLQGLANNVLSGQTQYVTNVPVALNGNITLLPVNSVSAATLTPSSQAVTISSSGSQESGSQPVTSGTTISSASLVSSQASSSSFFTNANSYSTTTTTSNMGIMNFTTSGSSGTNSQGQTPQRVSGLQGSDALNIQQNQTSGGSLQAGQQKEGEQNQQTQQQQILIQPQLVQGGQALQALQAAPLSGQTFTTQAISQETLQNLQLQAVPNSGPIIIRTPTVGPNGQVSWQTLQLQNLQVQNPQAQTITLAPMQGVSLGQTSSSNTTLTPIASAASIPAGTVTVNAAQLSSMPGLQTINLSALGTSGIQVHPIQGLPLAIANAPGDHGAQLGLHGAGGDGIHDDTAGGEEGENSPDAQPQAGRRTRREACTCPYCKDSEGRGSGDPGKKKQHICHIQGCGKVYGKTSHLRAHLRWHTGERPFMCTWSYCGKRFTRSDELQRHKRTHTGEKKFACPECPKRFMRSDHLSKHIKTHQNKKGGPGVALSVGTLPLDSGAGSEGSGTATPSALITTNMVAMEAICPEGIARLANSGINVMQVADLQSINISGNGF
Hepatocyte nuclear factor 6 (Homo sapiens), sequence (Q9UBC0 whole entry, looked up, the tested form may be a part): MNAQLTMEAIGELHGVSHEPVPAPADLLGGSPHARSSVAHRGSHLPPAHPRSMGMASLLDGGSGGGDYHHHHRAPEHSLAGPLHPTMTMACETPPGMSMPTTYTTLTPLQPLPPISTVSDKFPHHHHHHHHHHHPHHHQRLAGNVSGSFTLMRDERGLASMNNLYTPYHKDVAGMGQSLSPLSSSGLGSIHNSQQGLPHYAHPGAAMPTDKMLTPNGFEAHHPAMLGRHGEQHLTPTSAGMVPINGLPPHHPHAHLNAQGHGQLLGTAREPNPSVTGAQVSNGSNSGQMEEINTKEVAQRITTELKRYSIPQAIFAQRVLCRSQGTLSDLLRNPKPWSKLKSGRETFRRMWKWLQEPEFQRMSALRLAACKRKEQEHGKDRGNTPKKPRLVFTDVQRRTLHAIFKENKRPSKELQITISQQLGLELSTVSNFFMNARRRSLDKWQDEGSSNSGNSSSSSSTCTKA
Signal transducer and activator of transcription 3 (Homo sapiens), sequence (P40763 whole entry, looked up): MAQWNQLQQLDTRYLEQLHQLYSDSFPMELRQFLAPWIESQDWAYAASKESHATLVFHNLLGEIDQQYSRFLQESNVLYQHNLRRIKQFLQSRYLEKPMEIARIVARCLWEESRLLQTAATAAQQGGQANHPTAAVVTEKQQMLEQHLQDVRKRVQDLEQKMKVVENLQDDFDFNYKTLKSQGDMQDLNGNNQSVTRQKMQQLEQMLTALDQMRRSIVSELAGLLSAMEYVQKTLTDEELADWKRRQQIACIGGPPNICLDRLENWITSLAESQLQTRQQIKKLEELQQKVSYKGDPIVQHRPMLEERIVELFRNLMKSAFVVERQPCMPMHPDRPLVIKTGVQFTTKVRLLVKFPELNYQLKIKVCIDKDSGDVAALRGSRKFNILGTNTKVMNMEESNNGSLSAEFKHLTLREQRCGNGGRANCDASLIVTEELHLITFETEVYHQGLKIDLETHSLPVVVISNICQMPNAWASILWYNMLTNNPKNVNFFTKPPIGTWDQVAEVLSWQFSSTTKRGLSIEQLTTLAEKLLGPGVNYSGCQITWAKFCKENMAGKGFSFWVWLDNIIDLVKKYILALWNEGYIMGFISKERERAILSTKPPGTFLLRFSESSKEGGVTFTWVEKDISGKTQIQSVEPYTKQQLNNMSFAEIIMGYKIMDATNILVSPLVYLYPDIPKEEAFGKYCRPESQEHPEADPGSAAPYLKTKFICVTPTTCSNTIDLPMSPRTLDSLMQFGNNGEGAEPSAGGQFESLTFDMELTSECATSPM

Consider `CCCCCCCOC(=O)CCC`, for which the compound was classed as inactive in assay [1], in assay [2], in assay [3], in assay [4], in [5] and in assay [6]. The result in [7], in assay [8], in assay [9], in [10], in assay [12] and in assay [13] was inactive. In addition, the compound was called inactive in [14], in [15], in assay [16], in [17] and in assay [18]. Further, the AC50 in [11] was 48 µM (active).
With `CC(=O)c1ccc2c(c1)CCCC2`, the call in [1], in [2], in assay [3], in assay [4], in assay [5] and in [6] was inactive. Further, the call in assay [7], in [8], in assay [9], in assay [10], in assay [12] and in [14] was inactive. The compound was called inactive in [15], in [19], in assay [16], in assay [17] and in assay [18]. Also, the AC50 in assay [11] was 26.4 µM (active).
As for `CC(=O)Nc1nnc(S(N)(=O)=O)s1`, the result in assay [1], in assay [2], in assay [3], in [4], in assay [5] and in assay [6] was inactive. The result in [7], in assay [8], in assay [9], in assay [10], in assay [11] and in [13] was inactive. Further, the compound was called inactive in assay [14], in [15], in assay [19], in assay [16], in assay [17] and in assay [18].
As for `CC(C)c1ccc(C=O)cc1`, the call in assay [1], in assay [2], in assay [3], in assay [4], in [5] and in [6] was inactive. The compound was called inactive in [7], in [8], in [9], in assay [10], in assay [11] and in [14]. For the same compound, the call in assay [15], in [19], in assay [17] and in assay [18] was inactive.
For the compound `C=CC(=O)OCCOC(=O)C=C`, the call in [1], in [3], in [4], in assay [5], in [6] and in assay [7] was inactive. Also, the outcome in assay [9], in [14], in assay [19] and in assay [17] was inactive. The AC50 in assay [2] is 25.6 µM (active); in [8], 27.5 µM (active); in assay [10], 14.9 µM (active); in [11], 26.5 µM (active); in assay [13] it was 27.3 µM (active); in assay [15], 25.3 µM (active). For the same compound, the AC50 in assay [18] was 26.7 µM (active).
Consider `CC1=NC(C)OC1C` (configuration not stated), for which the compound was classed as inactive in assay [1], in assay [3], in [4], in [5], in [6] and in assay [8]. Further, the outcome in assay [9], in [10], in assay [13], in assay [14], in [15] and in [19] was inactive. Moreover, the compound was called inactive in assay [16] and in assay [17]. Also, the AC50 is 100 µM (active) in [2], 160 µM (active) in assay [7] and 100 µM (active) in assay [18].
Turning to `C[Si](C)(CCCN)O[Si](C)(C)CCCN`, the compound was called inactive in assay [1], in assay [2], in assay [3], in assay [4], in [5] and in assay [6]. In addition, the compound was called inactive in assay [7], in [8], in [9], in assay [10], in assay [12] and in [13]. Further, the compound was called inactive in [14], in assay [15], in [16], in assay [17] and in assay [18]. In addition, the AC50 in assay [19] was 54.5 µM (active).
